# Over roughly 3,200 compounds, “TSA(with NAD+) / Primary screening (TSA) / delta Tm (K)” has its median near -0.04; the highest 2% begin near 0.37. The entries come from a sample that favours the highest values as a whole.
# Molecular target: NAD-dependent deacetylase Sirtuin 1 (human, UniProt Q96EB6)
# Experiment: primary screen, delta tm
# Design: single well (n = 1, as 'the same TSA')
# Conditions: 10 µM
# Chain of NAD-dependent deacetylase Sirtuin 1 (Q96EB6 2-747 limits assumed): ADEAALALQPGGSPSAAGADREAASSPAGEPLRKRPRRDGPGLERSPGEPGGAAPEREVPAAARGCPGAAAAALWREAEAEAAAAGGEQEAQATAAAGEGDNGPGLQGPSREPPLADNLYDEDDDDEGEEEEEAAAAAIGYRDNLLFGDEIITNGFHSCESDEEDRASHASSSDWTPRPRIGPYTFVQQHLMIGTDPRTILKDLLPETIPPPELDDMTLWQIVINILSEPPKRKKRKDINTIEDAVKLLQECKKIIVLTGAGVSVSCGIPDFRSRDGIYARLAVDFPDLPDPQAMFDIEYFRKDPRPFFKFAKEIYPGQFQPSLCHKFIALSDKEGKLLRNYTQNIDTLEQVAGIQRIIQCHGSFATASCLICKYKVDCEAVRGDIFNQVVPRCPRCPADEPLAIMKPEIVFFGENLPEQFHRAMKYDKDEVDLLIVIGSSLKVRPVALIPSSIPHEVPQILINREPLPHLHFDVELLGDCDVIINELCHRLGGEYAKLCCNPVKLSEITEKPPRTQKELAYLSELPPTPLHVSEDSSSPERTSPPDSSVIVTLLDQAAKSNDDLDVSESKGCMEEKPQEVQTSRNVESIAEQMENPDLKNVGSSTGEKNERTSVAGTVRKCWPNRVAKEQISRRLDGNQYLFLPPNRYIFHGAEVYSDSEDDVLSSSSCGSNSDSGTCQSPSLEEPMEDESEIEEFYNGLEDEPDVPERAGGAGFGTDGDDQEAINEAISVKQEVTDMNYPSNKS
row,Structure (SMILES),TSA(with NAD+) / Primary screening (TSA) / delta Tm (K)
1,CN(c1ccccc1)S(=O)(=O)c1cccc(NC(=O)c2ccc(C(N)=O)cc2)c1,-0.01
2,COC(=O)c1ccccc1Nc1ccnc(Cl)n1,-0.11
3,COc1ccc(NC(=O)c2ccc(NC(=O)COC(=O)C34CC5CC(CC(Br)(C5)C3)C4)cc2)cc1,0.73
4,COc1ccc(CCn2c(C)cc(C(=O)COC(=O)C34CC5CC(CC(O)(C5)C3)C4)c2C)cc1,-0.19
5,NC1=Nc2nc3ccccc3n2C(c2ccc(-c3ccc(C(=O)O)cc3)o2)N1 (stereo not shown),1.27
6,O=C1/C(=C/c2ccc(OC(F)F)cc2OC(F)F)Oc2cc(O)ccc21,0.37
7,CC(NC(=O)COC(=O)c1cccc(S(=O)(=O)NCc2ccccc2)c1)C12CC3CC(CC(C3)C1)C2 (stereo not shown),0.05
8,COc1ccnc(C(=O)NCC(C)(C)N2CCC(N(C)C)CC2)c1,-0.14
9,O=C(O)c1nc(Nc2ccc(Cl)cc2)c2ccccc2n1,-0.11
10,CN(c1ccccc1)S(=O)(=O)c1cccc(NC(=O)c2cccc(C#N)c2)c1,0.08
11,Cc1ccc(C23CC4CC(CC(C(=O)OCC(=O)Nc5ccc(S(N)(=O)=O)cc5)(C4)C2)C3)cc1,0.29
12,CC(C)c1ccc(C(NC(=O)c2cccc(C(N)=O)c2)c2cccs2)cc1 (stereo not shown),-0.05
13,CCCCn1ccnc1C(=O)c1cccc(S(=O)(=O)N(C)c2ccccc2)c1,-0.08
14,C=CCOc1ccc(C(=O)C2=C(O)C(=O)N(CCN3CCOCC3)C2c2ccco2)cc1 (stereo not shown),-0.01
15,O=C1/C(=C/c2cccc(O)c2)Oc2cc(O)ccc21,-0.14
16,COc1ccc(C(=O)OC(C)C(=O)Nc2ccc(C(N)=O)cc2)c(OC)c1 (stereo not shown),-0.01
17,COC(=O)c1ccc2[nH]c3c(c2c1)CN(S(C)(=O)=O)CC3,0.16
18,CC(=O)N1N=C(c2ccccc2)CC1c1ccc(Br)cc1 (stereo not shown),-0.08
19,O=C(CSc1nnnn1-c1ccc(O)cc1)N1N=C(c2ccc3ccccc3c2)CC1c1ccccc1 (stereo not shown),0.66
20,Cc1ccc(C(C)(C)C)cc1S(=O)(=O)Nc1cccc(C(=O)NNC(=O)c2cccc(S(=O)(=O)Nc3cccc(C(F)(F)F)c3)c2)c1,0.65
21,NC(=O)NCCCCC(=O)Nc1cccc(C(F)(F)F)c1,0.08
22,NC(=O)C1CCN(c2nc(CN3CCCCC3)nc3sc4c(c23)CCC4)CC1,-0.19

row,Structure (SMILES),TSA(with NAD+) / Primary screening (TSA) / delta Tm (K)
1,O=C(COC(=O)C1=COCCO1)Nc1cccc2ccccc12,0.09
2,CN1C(=O)c2oc3ccccc3c(=O)c2C1c1ccccc1F (stereo not shown),0.01
3,COC(=O)c1ccc(C2NC(=O)NC3=C2C(=O)N(CC(C)O)C3)cc1 (stereo not shown),-0.05
4,c1ccc(CN2CCCCCC2)c(CNc2ccc3nnnn3n2)c1,-0.04
5,NC(=O)c1ccc(NC(=O)COC(=O)c2cc3c(s2)CCCCC3)cc1,-0.13
6,CC(N)c1nnn[nH]1 (stereo not shown),-0.05
7,Cc1nc(N2CCC(C(N)=O)CC2)c2c3c(sc2n1)CCC3,0.01
8,O=C(CCc1ccc2c(c1)OCO2)N1CCc2[nH]c3ccccc3c2C1,-0.01
9,O=C(COC(=O)c1cccc(S(=O)(=O)NCc2ccccc2)c1)NC12CC3CC(CC(C3)C1)C2,-0.25
10,COc1ccc(N(C)S(=O)(=O)c2cccc(C(=O)Nc3ccc4ccccc4c3)c2)cc1,0.65
11,Cn1c(-c2ccccc2)c(C=O)c2ccccc21,-0.32
12,NC1=C(c2nc3ccccc3[nH]2)C(=O)CN1c1ccc(CC(=O)O)cc1,-0.03
13,NC(=O)COC(=O)c1ccc(OCC(=O)Nc2cccc(C(F)(F)F)c2)cc1,0.23
14,Cc1cccc(C(=O)OCc2ccc(C(=O)Nc3ccccc3)cc2)c1,-0.03
15,CCC(=O)c1ccc(OCC(=O)NNC(=O)c2cc(C)oc2C)cc1,-0.03
16,CC(O)CCCN (stereo not shown),-0.11
17,COc1ccccc1NC(=O)COc1ccc(C(=O)OCC(=O)NC23CC4CC(CC(C4)C2)C3)cc1OC,0.13
18,Cc1nc(N2CCC(C(N)=O)CC2)c2c3c(sc2n1)CCCCC3,0.66
19,N#CC(C(=O)c1ccc(NS(=O)(=O)c2ccccc2)cc1)c1nc(-c2ccccn2)cs1 (stereo not shown),0.47
20,O=C(Nc1cccc(S(=O)(=O)N2CCOCC2)c1)c1cn(-c2ccccc2)nc1-c1ccccc1,0.12
21,O=C(CCc1c[nH]c2ccccc12)NCCc1ccco1,-0.11
22,CN(c1ccccc1)S(=O)(=O)c1cccc(C(=O)Nc2ccccc2)c1,-0.01

row,Structure (SMILES),TSA(with NAD+) / Primary screening (TSA) / delta Tm (K)
1,O=C1CCCCC(C(=O)Nc2ccc(-c3nc4ccccc4[nH]3)cc2)N1 (stereo not shown),0.16
2,CC1CN(C(=O)/C=C/c2ccc(C(=O)O)cc2)CC(C)(C)O1 (stereo not shown),-0.13
3,O=C1CCc2cc(NC(=O)c3cccnc3)ccc2N1,-0.13
4,Cc1ccc(-c2nn(-c3ccccc3)cc2C=C2C(=O)NC(=O)NC2=O)o1,-0.59
5,N#C/C(=C\c1[nH]c2ccccc2c1Cl)C(N)=O,-0.09
6,O=C(CN1CCc2ccccc21)Nc1cnc2ccccc2c1,-0.13
7,O=C(CCc1nc2ccccc2o1)N1CCN(C(c2ccc(F)cc2)c2ccc(F)cc2)CC1,-0.01
8,CS(=O)(=O)c1ccc(NCCNC(=O)C23CC4CC(C2)CC(c2ccccc2)(C4)C3)c([N+](=O)[O-])c1,0.18
9,CN(c1ccccc1)S(=O)(=O)c1cccc(NC(=O)COC(=O)C23CC4CC(CC(C4)C2)C3)c1,0.13
10,COc1ccc(N(C)S(=O)(=O)c2cccc(C(=O)Nc3cccc(C#N)c3)c2)cc1,0.35
11,Cc1cc(F)ccc1N1CCCC(Nc2ccc3nnnn3n2)C1 (stereo not shown),0.68
12,Cc1sc2nc(-c3cccs3)nc(N3CCC(C(N)=O)CC3)c2c1C,0.53
13,CCOc1ccc(/C=C(/C#N)C(=O)c2c[nH]c3cc(F)ccc23)cc1,-0.03
14,Cc1sc2ncnc(N3CCC(C(N)=O)CC3)c2c1C,0.06
15,Cc1c(C=C2C(=O)NC(=S)NC2=O)c2ccccn2c1C(=O)c1cccc([N+](=O)[O-])c1,-0.03
16,CN(c1ccccc1)S(=O)(=O)c1ccc(C(=O)NNC(=O)C23CC4CC(CC(C4)C2)C3)cc1,0.08
17,Cc1ncc(CN2CCC(Nc3ccc4nnnn4n3)C(C)C2)s1 (stereo not shown),0.09
18,Cc1ccc(N(C)S(=O)(=O)c2cccc(C(=O)Nc3ccc4c(c3)C(=O)N(C)C4=O)c2)cc1,0.89
19,NC(=O)C1CCN(c2ncnc3sc4c(c23)CCC4)CC1,-0.04
20,CCn1cc(C2CCN(C(=O)Cc3cnc4ccccc4c3)CC2)cn1,0.68
21,O=C(Oc1ccc2oc3ccccc3c2c1)c1ccc([N+](=O)[O-])cc1,-0.08
22,COC(=O)c1cc(NC(=O)CN2C(=O)NC(C)(c3ccc4ccccc4c3)C2=O)cc(C(=O)OC)c1 (stereo not shown),0.19

row,Structure (SMILES),TSA(with NAD+) / Primary screening (TSA) / delta Tm (K)
1,CN(CCC#N)C(=O)C(C)(C)c1ccccc1,-0.08
2,CC12CCC(C/C1=N/N=C1/CC3CCC1(C)C3(C)C)C2(C)C,-0.29
3,O=C(NN/C=C1/C(=O)N(c2cccc(C(F)(F)F)c2)C(=O)c2ccccc21)c1cccc(S(=O)(=O)Nc2ccccc2Cl)c1,0.99
4,Cc1sc2nc(CN3CCCC3)nc(N3CCC(C(N)=O)CC3)c2c1C,0.12
5,O=C(CN1CCCCCCC1=O)NCCc1nc2ccccc2[nH]1,-0.22
6,Cc1ccc(N(C)S(=O)(=O)c2cccc(C(=O)Nc3ccncc3)c2)cc1,-0.15
7,O=C(COc1ccccc1C(=O)Nc1ccc(S(=O)(=O)Nc2nccs2)cc1)Nc1cccc(C(F)(F)F)c1,0.82
8,CN(c1ccccc1)S(=O)(=O)c1cccc(NC(=O)CCc2c[nH]c3ccccc23)c1,0.32
9,CC(=O)c1ccc(NC(=O)C(C)OC(=O)c2cccc(S(=O)(=O)NC(C)C34CC5CC(CC(C5)C3)C4)c2)cc1 (stereo not shown),0.19
10,O=C(CSc1nnc(NCC2CCCO2)s1)Nc1nc(-c2cc(F)ccc2F)cs1 (stereo not shown),0.01
11,COc1ccc(CC(=O)NCCNC(=O)c2ccc(C)c(F)c2)cc1,-0.13
12,COc1ccc2cc(/C=C/C(=O)Nc3ccc(C(N)=O)cc3)ccc2c1,0.76
13,Cc1ccc(N(C)S(=O)(=O)c2cccc(C(=O)Nc3cccc(C#N)c3)c2)cc1,0.28
14,O=C1NC(=S)NC(=O)C1=Cc1cc2ccccc2[nH]c1=O,-0.09
15,Cc1ccccc1CC(=O)Nc1ccc(N2CCN(Cc3ccccc3)CC2)cc1,0.09
16,COc1ccc(CNCc2c[nH]nc2-c2ccc(C)cc2)cc1OC,-0.13
17,CCSC1CCC(NC(=O)Cc2cnc3ccccc3c2)C1 (stereo not shown),-0.11
18,Cc1cnc(N2CCC(Oc3ccnc(C(N)=O)c3)CC2)s1,-0.16
19,COc1ccc(NC(=O)c2ccccc2NC(=O)COC(=O)C23CC4CC(CC(O)(C4)C2)C3)cc1,-0.04
20,O=C(Nc1cc(S(=O)(=O)N2CCOCC2)ccc1O)C1=COCCO1,-0.16
21,COc1cccc(C(C)NCc2ccc3[nH]c(=O)[nH]c3c2)c1 (stereo not shown),-0.08
22,c1ccc(-c2[nH]c3ccccc3c2-c2ccccc2)cc1,0.39

# From article PMC6925144, “A prospective compound screening contest identified broader inhibitors for Sirtuin 1” (Scientific Reports, 2019)
